Assay results from PubChem BioAssay (EPA / NIEHS).
Results filed as inconclusive are left out. The source made the active and inactive calls. Rule for the calls, unless noted: active = hit-call score of the fitted dose curve at least 0.9, where 1 is the maximum; inactive = score below 0.9.

Columns and labels:
[1] = target: Glucocorticoid receptor (Homo sapiens) (UniProt P04150); experiment: ATG_GR_TRANS: Attagene TRANS-FACTORIAL HepG2 Assay for human Glucocorticoid Receptor (GR) (AID 2282978; active = hit-call score of the fitted dose curve at least 0.9, where 1 is the maximum;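 note: activators score as hits since higher reporter transcript over DMSO is fitted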); conditions: HepG2 Attagene TRANS GR reporter, mRNA transcription
Outline: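 Fluorescent capillary-electrophoresis quantitation of reporter mRNA is the readout, taken 24 h after dosing human HepG2 cells carrying transiently transfected GAL4-UAS reporter units activated by chimeric NR-GAL4 fusions; activity scored as induction over DMSO.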

[2] = target: Oxysterols receptor LXR-beta (Homo sapiens) (UniProt P55055); experiment: ATG_LXRb_TRANS: Attagene TRANS-FACTORIAL HepG2 Assay for human Liver X Receptor beta (LXRb) (AID 2282981; active = hit-call score of the fitted dose curve at least 0.9, where 1 is the maximum); conditions: HepG2 Attagene TRANS GAL4-LXRb reporter, mRNA
Outline: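 After 24 h chemical treatment of transfected HepG2 cells carrying exogenous NR-Gal4 chimeras, reporter mRNA was quantified by fluorescent RT-PCR and capillary electrophoresis; activity taken as increase over DMSO controls.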

[3] = target: Hepatocyte nuclear factor 4-alpha (Homo sapiens) (UniProt P41235); experiment: ATG_HNF4a_TRANS: Attagene TRANS-FACTORIAL HepG2 Assay for human Hepatocyte Nuclear Factor 4 alpha (HNF4a) (AID 2282982; active = hit-call score of the fitted dose curve at least 0.9, where 1 is the maximum); conditions: HepG2 HNF4a transactivation reporter, mRNA readout
Outline: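 Activity of an exogenous HNF4a–Gal4 fusion scored as induced GAL4-UAS reporter transcripts after 24 h chemical exposure of transfected human HepG2 cells. Read-out via RT-PCR with 6-FAM labelling and capillary electrophoresis; rise over DMSO baseline.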

[4] = ATG_M_06_TRANS: Attagene TRANS-FACTORIAL HepG2 Assay for M06 Transcription Factor (Internal Marker) (AID 2282983; active = hit-call score of the fitted dose curve at least 0.9, where 1 is the maximum); conditions: HepG2 Attagene TRANS M06 internal marker reporter
Outline: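 Human liver HepG2 cells bearing transiently transfected chimeric NR-GAL4 reporter units were treated with chemicals for 24 h. Total RNA was reverse-transcribed, reporter sequences amplified and labelled, then quantified by capillary electrophoresis. Activity was fitted upward relative to DMSO.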

[5] = ATG_M_32_TRANS: Attagene TRANS-FACTORIAL HepG2 Assay for M32 Transcription Factor (Internal Marker) (AID 2282984; active = hit-call score of the fitted dose curve at least 0.9, where 1 is the maximum); conditions: HepG2 Attagene TRANS M32 internal marker reporter
Outline: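 Internal background reporter in transfected HepG2: after 24 h chemical exposure, RNA reverse-transcribed, reporter cDNA amplified, fluorescently labelled and HpaI-cut, then sized by capillary electrophoresis. Gain of signal fitted against DMSO control.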

[6] = target: Nuclear receptor subfamily 4 group A member 2 (Homo sapiens) (UniProt P43354); experiment: ATG_NURR1_TRANS: Attagene TRANS-FACTORIAL HepG2 Assay for human Nuclear Receptor Related Protein 1 (NURR1) (AID 2282985; active = hit-call score of the fitted dose curve at least 0.9, where 1 is the maximum); conditions: HepG2 Attagene TRANS reporter, mRNA readout
Outline: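 Reporter transcript induction, measured by RT-PCR with fluorescent labelling, HpaI digestion and capillary electrophoresis, after 24 hr dosing of human HepG2 cells transiently expressing an exogenous NR-Gal4 fusion with GAL4-UAS-driven reporters; DMSO as baseline.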

[7] = target: Transcriptional activator Myb (Homo sapiens) (UniProt P10242); experiment: ATG_Myb_CIS: Attagene CIS-FACTORIAL HepG2 Assay for human Myeloblastosis (Myb) Proto-Oncogene Transcription Factor (AID 2282986); conditions: HepG2 Attagene CIS-FACTORIAL Myb reporter transcription; actives raise or lower the signal
Outline: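 Reporter transcript levels, quantified by fluorescent RT-PCR and capillary electrophoresis, serve as the read-out. Transfected HepG2 cells carrying cis-promoter reporter units are dosed for 24 hours, and curves are fitted bidirectionally against DMSO controls.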

[8] = target: Nuclear respiratory factor 1 (Homo sapiens) (UniProt Q16656); experiment: ATG_NRF1_CIS: Attagene CIS-FACTORIAL HepG2 Assay for human Nuclear Respiratory Factor 1 (NRF1) Orphan Gene (AID 2282987); conditions: HepG2 NRF1 cis-element reporter, Attagene multiplex; actives raise or lower the signal
Outline: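 Multiplexed cis-reporter assay, HepG2 cells, 24 h treatment. Total RNA → oligo(dT) RT → PCR with reporter-specific primers → 6-FAM primer extension → HpaI cut → CE. Bidirectional fit vs DMSO.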

[9] = target: Myc proto-oncogene protein (Homo sapiens) (UniProt P01106); experiment: ATG_Myc_CIS: Attagene CIS-FACTORIAL HepG2 Assay for human Myelocytomatosis (Myc) Proto-Oncogene Transcription Factor (AID 2282990); conditions: HepG2, Attagene cis-reporter transcription factor activity; actives raise or lower the signal
Outline: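 HepG2, transient MRTU transfection (cis promoters, endogenous TFs); 24 h dosing; TriZol RNA → oligo(dT) RT → PCR → 6-FAM primer extension → HpaI cut → CE. Bidirectional fit vs DMSO.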

[10] = ATG_NRF2_ARE_CIS: Attagene CIS-FACTORIAL HepG2 Assay for human Nuclear Factor Erythroid 2 Related Factor 2 (NFR2) response to Antioxidant Response Elements (ARE) (AID 2282992); conditions: HepG2 Attagene ARE/NRF2 reporter, transcription factor activity; actives raise or lower the signal;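 for AC50: reporter mRNA level measured by RT-PCR and capillary electrophoresis fluorescence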
Outline: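 Readout: reporter mRNA quantified by RT-PCR plus FAM-labelled primer extension, HpaI digestion and capillary electrophoresis, 24 h after dosing transfected HepG2 cells. Gain or loss of signal is fitted bidirectionally against DMSO baseline.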

[11] = ATG_Oct_MLP_CIS: Attagene CIS-FACTORIAL HepG2 Assay for human Octamer-Binding Transcription Factor (Oct) (AID 2282993); conditions: HepG2 Attagene cis-factorial Oct reporter, mRNA; actives raise or lower the signal
Outline: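 HepG2, transient MRTU transfection, cis promoter elements; 24 h dosing; RT-PCR/CE fluorescence read-out of reporter mRNA; fit both directions vs DMSO.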

[12] = target: Cellular tumor antigen p53 (Homo sapiens) (UniProt P04637); experiment: ATG_p53_CIS: Attagene CIS-FACTORIAL HepG2 Assay for human p53 Transcription Factor (AID 2282994); conditions: HepG2 p53 cis-element reporter, Attagene mRNA; actives raise or lower the signal
Outline: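 Read-out: reporter mRNA by RT-PCR plus capillary electrophoresis with fluorescence detection. Human HepG2 liver cells carried transfected multi-reporter cis-element constructs, dosed 24 h. Gain or loss of signal fitted bidirectionally against DMSO control.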

[13] = ATG_NFI_CIS: Attagene CIS-FACTORIAL HepG2 Assay for human Nuclear Factor I (NFI) (AID 2282989); conditions: HepG2 cis-regulatory reporter, NFI response element transcription; actives raise or lower the signal
Outline: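 Cells: human liver HepG2, transiently transfected with promoter-regulated reporter transcription units. Exposure 24 h. Detection: fluorescent RT-PCR products separated by capillary electrophoresis, normalised to DMSO negative control.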

[14] = ATG_NF_kB_CIS: Attagene CIS-FACTORIAL HepG2 Assay for human Nuclear Factor Kappa B (NF-kB) (AID 2282991); conditions: HepG2 Attagene cis-factorial NF-kB reporter mRNA; actives raise or lower the signal
Outline: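 Transient MRTU transfection of human HepG2 liver cells → 24 h chemical exposure → total RNA, oligo(dT) RT → PCR, 6-FAM primer extension, HpaI digest 2 h 37 C → CE fragment analysis. Bidirectional fitting, DMSO negative control.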

[15] = BSK_3C_TissueFactor: BioMAP Diversity Plus: 3C Assay for Tissue Factor Biomarker Activity (AID 2282997); conditions: BioMAP 3C HUVEC, tissue factor biomarker readout; actives raise or lower the signal
Outline: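 Cells used were primary human umbilical vein endothelial cells. They were dosed with chemical, and after 24 h Tissue Factor was quantified by ELISA. Curves were fitted bidirectionally with DMSO as baseline.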

[16] = BSK_3C_uPAR: BioMAP Diversity Plus: 3C Assay for Urokinase-type plasminogen activator receptor (uPAR) Biomarker Activity (AID 2282998); conditions: BioMAP 3C HUVEC, uPAR biomarker ELISA; actives raise or lower the signal
Outline: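 A multiplexed primary-cell system built on human umbilical vein endothelium was used, with chemical present for 24 h before reading. Cell-surface uPAR was detected by ELISA; signal change in either direction counted against DMSO.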

[17] = BSK_3C_VCAM1: BioMAP Diversity Plus: 3C Assay for Vascular cell adhesion molecule 1 (VCAM1) Biomarker Activity (AID 2282999); conditions: BioMAP 3C HUVEC, VCAM1 ELISA, cytokine-stimulated; actives raise or lower the signal
Outline: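 Activity fitted in both directions relative to DMSO, with ELISA measurement of the surface marker on primary HUVEC (3C) at 24 h post-treatment; parallel SRB staining (0.1% SRB, TCA-fixed, 560 nm) flagged overt cytotoxicity.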

[18] = target: Bile acid receptor (Homo sapiens) (UniProt Q96RI1); experiment: ATG_FXR_TRANS: Attagene TRANS-FACTORIAL HepG2 Assay for Farnesoid X Receptor (FXR) (AID 2282979; active = hit-call score of the fitted dose curve at least 0.9, where 1 is the maximum;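 note: hits raise reporter mRNA above DMSO so AC50 marks FXR activation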); conditions: HepG2 Attagene TRANS FXR-GAL4 reporter transcription
Outline: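 Chimeric FXR-GAL4 activity in transiently transfected human HepG2 liver cells is scored as induction of reporter mRNA after 24 h of dosing. Detection uses RT-PCR with fluorescent labelling and capillary electrophoresis, with DMSO serving as baseline.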

[19] = target: Oxysterols receptor LXR-alpha (Homo sapiens) (UniProt Q13133); experiment: ATG_LXRa_TRANS: Attagene TRANS-FACTORIAL HepG2 Assay for human Liver X Receptor alpha (LXRa) (AID 2282980; active = hit-call score of the fitted dose curve at least 0.9, where 1 is the maximum); conditions: HepG2 Attagene TRANS reporter, LXRa transactivation
Outline: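 Transient HepG2 transfectants, 24 h dosing, RT-PCR/CE mRNA reporter quantitation; gain-of-signal vs DMSO.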

Measured: AC50

Sequence of Myc proto-oncogene protein (Homo sapiens) (P01106 whole entry, looked up): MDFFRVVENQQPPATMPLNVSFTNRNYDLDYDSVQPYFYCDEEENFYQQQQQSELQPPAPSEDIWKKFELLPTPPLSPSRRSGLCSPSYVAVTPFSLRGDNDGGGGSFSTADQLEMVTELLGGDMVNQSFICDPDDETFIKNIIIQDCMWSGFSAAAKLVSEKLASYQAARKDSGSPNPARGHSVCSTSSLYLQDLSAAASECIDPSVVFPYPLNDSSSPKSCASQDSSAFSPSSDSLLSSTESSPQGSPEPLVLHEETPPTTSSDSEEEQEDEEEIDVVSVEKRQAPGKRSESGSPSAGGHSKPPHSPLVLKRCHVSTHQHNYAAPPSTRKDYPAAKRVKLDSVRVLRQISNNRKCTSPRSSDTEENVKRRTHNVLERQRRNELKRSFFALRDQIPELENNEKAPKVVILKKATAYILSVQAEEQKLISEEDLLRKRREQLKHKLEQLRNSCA
Sequence of Cellular tumor antigen p53 (Homo sapiens) (P04637 whole entry, looked up): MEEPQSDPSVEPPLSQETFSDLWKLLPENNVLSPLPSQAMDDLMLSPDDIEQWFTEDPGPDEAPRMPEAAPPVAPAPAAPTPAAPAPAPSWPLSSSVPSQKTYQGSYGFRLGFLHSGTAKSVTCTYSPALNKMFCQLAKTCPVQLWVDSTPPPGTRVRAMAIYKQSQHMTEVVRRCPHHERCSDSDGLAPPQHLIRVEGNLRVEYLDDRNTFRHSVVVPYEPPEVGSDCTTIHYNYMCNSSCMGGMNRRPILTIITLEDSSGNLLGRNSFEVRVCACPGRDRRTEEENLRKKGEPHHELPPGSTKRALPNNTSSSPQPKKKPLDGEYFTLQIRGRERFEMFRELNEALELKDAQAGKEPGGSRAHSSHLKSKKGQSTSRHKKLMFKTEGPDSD
Sequence of Nuclear respiratory factor 1 (Homo sapiens) (Q16656 whole entry, looked up): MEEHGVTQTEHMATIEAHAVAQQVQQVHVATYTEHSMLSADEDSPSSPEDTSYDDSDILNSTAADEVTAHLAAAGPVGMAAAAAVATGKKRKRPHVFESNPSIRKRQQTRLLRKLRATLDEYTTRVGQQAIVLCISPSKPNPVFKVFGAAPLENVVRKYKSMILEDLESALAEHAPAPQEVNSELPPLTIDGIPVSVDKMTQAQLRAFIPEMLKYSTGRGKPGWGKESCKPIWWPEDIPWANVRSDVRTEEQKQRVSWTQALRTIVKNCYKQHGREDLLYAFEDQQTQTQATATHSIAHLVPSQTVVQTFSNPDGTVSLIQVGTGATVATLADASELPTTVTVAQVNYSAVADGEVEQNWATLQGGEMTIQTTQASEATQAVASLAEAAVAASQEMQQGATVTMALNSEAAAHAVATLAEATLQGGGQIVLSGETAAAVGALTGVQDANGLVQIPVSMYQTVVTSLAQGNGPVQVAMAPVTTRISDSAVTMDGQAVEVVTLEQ
Sequence of Oxysterols receptor LXR-alpha (Homo sapiens) (Q13133 whole entry, looked up): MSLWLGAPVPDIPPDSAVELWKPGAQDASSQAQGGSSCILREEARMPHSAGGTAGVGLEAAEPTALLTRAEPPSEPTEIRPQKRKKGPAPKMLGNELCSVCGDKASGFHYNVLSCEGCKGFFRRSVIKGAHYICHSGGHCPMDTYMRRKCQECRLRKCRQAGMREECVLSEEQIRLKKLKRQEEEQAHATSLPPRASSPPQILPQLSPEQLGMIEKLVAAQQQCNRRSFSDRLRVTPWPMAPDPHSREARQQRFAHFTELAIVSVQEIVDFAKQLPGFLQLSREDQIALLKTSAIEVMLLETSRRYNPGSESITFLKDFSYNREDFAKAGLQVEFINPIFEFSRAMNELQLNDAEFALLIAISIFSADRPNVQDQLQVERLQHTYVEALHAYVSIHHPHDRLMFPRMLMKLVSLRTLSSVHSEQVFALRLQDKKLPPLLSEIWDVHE
Sequence of Glucocorticoid receptor (Homo sapiens) (P04150 whole entry, looked up, the tested form may be a part): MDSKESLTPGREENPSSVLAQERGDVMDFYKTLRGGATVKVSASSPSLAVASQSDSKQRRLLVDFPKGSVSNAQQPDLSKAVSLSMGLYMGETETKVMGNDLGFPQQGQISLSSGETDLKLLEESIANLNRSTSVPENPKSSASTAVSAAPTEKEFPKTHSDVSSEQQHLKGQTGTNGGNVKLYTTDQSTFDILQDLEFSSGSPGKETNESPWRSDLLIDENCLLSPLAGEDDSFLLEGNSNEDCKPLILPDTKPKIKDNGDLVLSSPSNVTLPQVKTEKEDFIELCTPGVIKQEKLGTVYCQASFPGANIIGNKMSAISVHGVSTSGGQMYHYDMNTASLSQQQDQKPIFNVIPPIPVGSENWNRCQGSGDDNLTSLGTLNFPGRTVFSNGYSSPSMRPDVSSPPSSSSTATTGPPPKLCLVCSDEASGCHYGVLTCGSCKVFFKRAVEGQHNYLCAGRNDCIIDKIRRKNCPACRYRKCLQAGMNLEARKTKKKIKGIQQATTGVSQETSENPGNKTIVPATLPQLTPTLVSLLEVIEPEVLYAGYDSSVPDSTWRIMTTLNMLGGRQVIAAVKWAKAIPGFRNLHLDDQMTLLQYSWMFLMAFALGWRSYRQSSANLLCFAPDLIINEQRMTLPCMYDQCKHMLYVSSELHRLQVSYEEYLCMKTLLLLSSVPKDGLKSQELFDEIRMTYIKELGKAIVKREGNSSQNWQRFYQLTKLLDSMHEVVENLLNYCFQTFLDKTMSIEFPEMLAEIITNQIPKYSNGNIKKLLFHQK
Sequence of Hepatocyte nuclear factor 4-alpha (Homo sapiens) (P41235 whole entry, looked up, the tested form may be a part): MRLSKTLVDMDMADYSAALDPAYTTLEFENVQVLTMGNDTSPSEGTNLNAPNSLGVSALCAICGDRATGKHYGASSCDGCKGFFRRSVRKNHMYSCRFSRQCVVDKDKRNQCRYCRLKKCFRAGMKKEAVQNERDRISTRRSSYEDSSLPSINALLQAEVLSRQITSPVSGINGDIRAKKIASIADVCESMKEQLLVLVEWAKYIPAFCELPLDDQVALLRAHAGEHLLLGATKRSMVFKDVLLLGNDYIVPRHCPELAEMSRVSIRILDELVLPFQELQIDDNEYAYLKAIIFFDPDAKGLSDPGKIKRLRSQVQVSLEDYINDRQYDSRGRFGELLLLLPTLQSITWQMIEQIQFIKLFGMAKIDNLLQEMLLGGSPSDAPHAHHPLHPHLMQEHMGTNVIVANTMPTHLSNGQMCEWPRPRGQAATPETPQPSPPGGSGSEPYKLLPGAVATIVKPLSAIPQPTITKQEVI
Sequence of Transcriptional activator Myb (Homo sapiens) (P10242 whole entry, looked up): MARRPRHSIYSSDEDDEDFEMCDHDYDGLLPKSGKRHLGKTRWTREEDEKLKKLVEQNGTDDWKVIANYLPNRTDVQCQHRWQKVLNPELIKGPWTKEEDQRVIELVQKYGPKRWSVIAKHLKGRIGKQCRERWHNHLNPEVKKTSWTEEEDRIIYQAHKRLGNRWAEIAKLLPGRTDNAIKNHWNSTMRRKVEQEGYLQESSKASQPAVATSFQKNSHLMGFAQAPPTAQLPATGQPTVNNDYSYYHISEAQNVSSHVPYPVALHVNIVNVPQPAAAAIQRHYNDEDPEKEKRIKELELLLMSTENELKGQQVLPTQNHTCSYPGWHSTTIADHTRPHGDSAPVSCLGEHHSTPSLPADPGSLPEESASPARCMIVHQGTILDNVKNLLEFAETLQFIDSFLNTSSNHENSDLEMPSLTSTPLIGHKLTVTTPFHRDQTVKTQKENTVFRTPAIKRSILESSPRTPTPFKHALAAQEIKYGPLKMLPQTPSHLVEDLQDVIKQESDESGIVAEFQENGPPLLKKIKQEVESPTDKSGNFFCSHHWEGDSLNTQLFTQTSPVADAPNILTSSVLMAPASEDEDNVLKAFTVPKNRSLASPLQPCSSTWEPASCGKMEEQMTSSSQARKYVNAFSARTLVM
Sequence of Nuclear receptor subfamily 4 group A member 2 (Homo sapiens) (P43354 whole entry, looked up, the tested form may be a part): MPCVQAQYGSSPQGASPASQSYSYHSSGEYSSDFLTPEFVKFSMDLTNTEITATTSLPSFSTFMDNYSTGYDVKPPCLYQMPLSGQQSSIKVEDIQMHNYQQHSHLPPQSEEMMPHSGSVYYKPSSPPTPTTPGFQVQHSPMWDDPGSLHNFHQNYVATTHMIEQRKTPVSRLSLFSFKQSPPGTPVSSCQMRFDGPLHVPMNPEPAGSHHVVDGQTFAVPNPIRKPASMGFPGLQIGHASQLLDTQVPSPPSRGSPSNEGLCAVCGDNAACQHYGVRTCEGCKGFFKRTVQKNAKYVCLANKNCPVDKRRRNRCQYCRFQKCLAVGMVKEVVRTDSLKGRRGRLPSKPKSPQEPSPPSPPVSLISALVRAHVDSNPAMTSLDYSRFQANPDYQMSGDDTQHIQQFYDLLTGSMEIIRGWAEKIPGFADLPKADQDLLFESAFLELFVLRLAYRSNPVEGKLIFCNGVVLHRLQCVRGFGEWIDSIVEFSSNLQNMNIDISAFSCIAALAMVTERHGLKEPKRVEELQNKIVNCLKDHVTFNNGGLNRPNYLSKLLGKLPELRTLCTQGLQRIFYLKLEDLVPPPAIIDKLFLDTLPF
Sequence of Bile acid receptor (Homo sapiens) (Q96RI1 whole entry, looked up, the tested form may be a part): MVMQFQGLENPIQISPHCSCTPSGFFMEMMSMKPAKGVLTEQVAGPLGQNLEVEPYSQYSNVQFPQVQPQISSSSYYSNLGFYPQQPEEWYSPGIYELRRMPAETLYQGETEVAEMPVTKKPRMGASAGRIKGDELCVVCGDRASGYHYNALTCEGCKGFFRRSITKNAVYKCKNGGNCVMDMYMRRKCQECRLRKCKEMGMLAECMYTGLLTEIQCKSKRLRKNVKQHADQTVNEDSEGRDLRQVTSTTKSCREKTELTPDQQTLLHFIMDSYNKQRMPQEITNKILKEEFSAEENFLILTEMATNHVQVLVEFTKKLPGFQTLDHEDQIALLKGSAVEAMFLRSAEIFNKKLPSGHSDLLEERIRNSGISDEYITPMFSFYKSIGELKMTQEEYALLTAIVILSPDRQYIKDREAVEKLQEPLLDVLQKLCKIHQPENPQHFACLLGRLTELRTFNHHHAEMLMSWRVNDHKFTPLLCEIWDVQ

c1coc(CNc2ncnc3nc[nH]c23)c1
active: [10] 33.8 µM
not listed: [13] | [14] | [15] | [16] | [17] | [18] | [19]
inactive: all other assays above

[Cu+]
active: [10] 2.29 µM
not listed: [4] | [14] | [15] | [16] | [17] | [18] | [19]
inactive: all other assays above

CCCCOC(=O)C(C)OC(=O)CCC (configuration not stated)
not listed: [5] | [6] | [11] | [15] | [16] | [17] | [18] | [19]
inactive: all other assays above

CCCO[Si](OCCC)(OCCC)OCCC
not listed: [2] | [3] | [14] | [18] | [19]
inactive: all other assays above

CCc1cccc(O)c1
inactive: [18] | [3] | [4] | [5] | [7] | [13] | [9] | [10] | [11] | [12]

CCC(=O)OCC=Cc1ccccc1
active: [10] 36.3 µM | [16] 20 µM
not listed: [1] | [6] | [19]
inactive: all other assays above

CCOC(=O)C(=O)OCC
inactive: [1] | [3] | [8] | [13] | [9] | [10] | [11] | [12]

CCC(=O)OC(C)(C)C1CC=C(C)CC1 (configuration not stated)
active: [10] 127 µM
not listed: [1] | [4] | [13] | [14] | [15] | [16] | [17]
inactive: all other assays above

CC1(C)[C@H](C=C(Cl)Cl)[C@H]1C(=O)OCc1cccc(Oc2ccccc2)c1
not listed: [2] | [5] | [8] | [14] | [18] | [19]
inactive: all other assays above

C/C=C(\C)C(=O)OC/C=C(\C)CCC=C(C)C
active: [6] 20 µM | [10] 100 µM
not listed: [2] | [14] | [15] | [16] | [17] | [18] | [19]
inactive: all other assays above

CC(=O)C1=C(C)[C@@H]2C[C@@]3(C1)[C@H](C)CC[C@H]3C2(C)C
active: [13] 137 µM | [10] 70.1 µM | [12] 100 µM
inactive: [18] | [5] | [6] | [8] | [9] | [11]

CC(C)COC(=O)c1ccccc1O
not listed: [2] | [3] | [15] | [16] | [17] | [18] | [19]
inactive: all other assays above

O=c1cc[nH]cc1
not listed: [1] | [2] | [7] | [15] | [16] | [17]
inactive: all other assays above

NC(=O)c1c(Cl)cccc1Cl
active: [15] 0.0671 µM
not listed: [1] | [2] | [5] | [6] | [12] | [19]
inactive: all other assays above

CC1=C(C=O)C(C)(C)CCC1
inactive: [18] | [2] | [4] | [8] | [13] | [9] | [14] | [10] | [11]

CCCCOCCOCCO
not listed: [2] | [3] | [11] | [13] | [18] | [19]
inactive: all other assays above

CC(C)(C)c1ccc(S)cc1
active: [10] 16.1 µM
inactive: [1] | [4] | [5] | [7] | [8] | [13] | [9] | [11] | [12]

c1ccc2c(c1)-c1ccc3ccc4cccc5cc-2c1c3c45
active: [10] 0.205 µM | [15] 0.0352 µM | [16] 0.667 µM
not listed: [1]
inactive: all other assays above
